Source: PubChem
TROY signal inh: TROY signaling inhibition | Q293 LMP1-TROYcd NF-kB luciferase reporter, 4 h | inhibition, % at 10 µM | hit rate 0.98% among 360,000 | AID 1347056;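 active = compounds whose plate-normalised and pattern-corrected inhibition of the luciferase reporter signal at the single screening dose is 50% or more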
LGR2 inh: Drosophila LGR2 receptor signaling inhibition; HEK293 LGR2, CRE-luciferase, bursicon-stimulated, 4 h; inhibition, % at 9.99 µM; hit rate 0.35% among 380,000; AID 720647;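 active = drop in luminescence signal, shown as inhibition above about 50% in the replicate tests, limit read from the data, passing the limit was not always enough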;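 also: agonist challenge used bursicon conditioned medium at about half maximal strength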
HSP90 inh: blocks HSP90-mediated luciferase refolding in reticulocyte lysate. hit rate 0.91% among 290,000. Rabbit reticulocyte lysate, luciferase refolding luminescence, 3 h. inhibition, % at 5.6 µM;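 active = inhibition above the screen-wide mean plus 3 SD, computed separately per campaign, cut at about 16% in these data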;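 also: 0% = DMSO wells and 100% = 60 µM geldanamycin wells; inhibitors lower the luminescence because luciferase stays unfolded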
TWEAK Fn14 block: TWEAK-Fn14 signaling inhibition; TWEAK-stimulated Fn14 reporter cells, luciferase luminescence, 8 h; inhibition, % at 10 µM; hit rate 2% among 360,000; AID 1159606; in the data active = inhibition above about 50%
Starred values were filed as active, the others as inactive. In the library only some 2.2% were active in any assay of this set; here they are far more common.

What do the screens show for `CN(Cc1ccc(OC(F)F)cc1)C(=O)c1cccc(S(=O)(=O)N2CCN(c3ccccc3)CC2)c1`?
TROY signal inh: 37; LGR2 inh: 0; TWEAK Fn14 block: 73*

How did COc1ccc(C(=O)N2C[C@H]3[C@@H](c4ccccc42)[C@@H](CO)N3C(=O)NC(C)C)cc1 do in these assays?
LGR2 inh: -16

Results for O=C(COc1ccccc1)N1CCc2ccccc21 ?
TROY signal inh: -58; LGR2 inh: -53; HSP90 inh: 8; TWEAK Fn14 block: -22

How did CCCCc1c(C)c(C#N)c2[nH]c3ccccc3n2c1=O do in these assays?
TROY signal inh: 52*; HSP90 inh: 3; TWEAK Fn14 block: 9

What do the screens show for `O=C(OCC(=O)N1CCc2ccccc21)c1ccccc1[N+](=O)[O-]`?
TROY signal inh: 50; LGR2 inh: 37; TWEAK Fn14 block: 60*

Results for C[C@@H]1CN([C@H](C)CO)C(=O)c2cc(NC(=O)Nc3ccc(C(F)(F)F)cc3)ccc2O[C@H]1CN(C)S(=O)(=O)c1ccccc1 ?
TROY signal inh: 29; LGR2 inh: 1; TWEAK Fn14 block: 55*

Results for COc1cc(O)c(CC=C(C)C)c(O)c1C(=O)CCc1ccc(O)cc1 ?
TROY signal inh: 71*; LGR2 inh: -11; TWEAK Fn14 block: 81*

Results for C[C@H](CO)N1C[C@H](C)[C@H](CN(C)C(=O)Nc2ccc(F)cc2)OCCCC[C@H](C)Oc2ccc(NC(=O)Nc3ccccc3)cc2C1=O ?
LGR2 inh: 59*

How did C[C@@H]1CN([C@H](C)CO)C(=O)c2cccc(NC(=O)C3CCOCC3)c2O[C@@H]1CN(C)C(=O)Nc1ccc2c(c1)OCO2 do in these assays?
LGR2 inh: 14

What do the screens show for `C[C@@H](NC(=O)c1coc(=O)c(Br)c1)c1ccccc1`?
TROY signal inh: 9; HSP90 inh: 2; TWEAK Fn14 block: 87*

What do the screens show for `NC(=S)n1[nH]c(-c2ccc([N+](=O)[O-])cc2)c(N=Nc2cccc(Cl)c2)c1=O`?
TROY signal inh: 56*; LGR2 inh: 31; HSP90 inh: 2; TWEAK Fn14 block: 72*

What do the screens show for `O=C(Nc1nnc(COc2ccccc2F)s1)Nc1ccccc1F`?
TROY signal inh: 41; HSP90 inh: 6; TWEAK Fn14 block: -25

Results for COc1ccc(NS(=O)(=O)c2cc(NC(=O)CCSc3ccccc3)ccc2OC)cc1 ?
TROY signal inh: 9; LGR2 inh: -7; HSP90 inh: 0; TWEAK Fn14 block: 58*

What do the screens show for `CN1CCN(C(=O)C[C@@H]2CC[C@H]3[C@@H](COc4ccc(NC(=O)C5CCC5)cc4C(=O)N3C)O2)CC1`?
LGR2 inh: 10

What do the screens show for `CC(C)C#Cc1ccc2c(c1)O[C@H](CN(C)C)[C@@H](C)CN([C@H](C)CO)S2(=O)=O`?
LGR2 inh: -9

How did Cc1ccccc1S(=O)(=O)N1CC[C@@H]2[C@@H](CO)Nc3ccc(-c4ccccc4F)cc3[C@@H]21 do in these assays?
LGR2 inh: 9

How did C=C(C)C(=O)Oc1ccc(N=Nc2ccc(C)cc2)ccc1=O do in these assays?
TROY signal inh: -35; LGR2 inh: -28; TWEAK Fn14 block: 59*

Results for O=C(NCCCN1CCOCC1)/C(=C/c1ccc(-c2cccc([N+](=O)[O-])c2)o1)NC(=O)c1ccccc1 ?
TROY signal inh: -10; LGR2 inh: -7; TWEAK Fn14 block: -24

Results for O=C(N/N=C/c1ccc[nH]1)c1ccc(COc2cccc3cccnc23)cc1 ?
TROY signal inh: 48; LGR2 inh: 22; HSP90 inh: 0; TWEAK Fn14 block: 85*

What do the screens show for `Cc1cccc(C(=O)OC2CCOC2=O)c1O` (stereo not drawn)?
TROY signal inh: -25; LGR2 inh: -16; HSP90 inh: 3; TWEAK Fn14 block: 89*

What do the screens show for `C[C@@H]1CN([C@@H](C)CO)C(=O)c2cc(NS(=O)(=O)c3ccc(F)cc3)ccc2O[C@@H](C)CCCCO[C@@H]1CN(C)Cc1ccc(C(=O)O)cc1`?
LGR2 inh: 5

Results for O=C(Nc1nc(-c2ccccc2)cs1)C1COc2ccccc2O1 (stereo not drawn) ?
HSP90 inh: 3; TWEAK Fn14 block: 8

What do the screens show for `CCCCOc1ccc(C(=O)Nc2ccc(N3CCN(C(C)=O)CC3)cc2)cc1`?
TROY signal inh: 21; HSP90 inh: 5; TWEAK Fn14 block: 40

How did O=C(Nc1ccccc1)Nc1nc(-c2ccccc2)cs1 do in these assays?
TROY signal inh: 21; LGR2 inh: -42; HSP90 inh: 0; TWEAK Fn14 block: 29

How did Cc1ccccc1Oc1cc(-n2ncc(Cl)c(Cl)c2=O)ncn1 do in these assays?
TROY signal inh: 90*; LGR2 inh: 101*; HSP90 inh: -4; TWEAK Fn14 block: 107*

Results for C[C@H]1CN([C@@H](C)CO)C(=O)c2cccc(NS(C)(=O)=O)c2O[C@H]1CN(C)Cc1ccc(Cl)c(Cl)c1 ?
LGR2 inh: 25

What do the screens show for `O=C(C[C@H]1CC[C@@H]2[C@H](COC[C@@H](O)CN2S(=O)(=O)c2ccccc2F)O1)NCc1ccccc1Cl`?
LGR2 inh: 0

Results for O=C(Nc1ccccc1C(F)(F)F)N1CCC(N2CCCCC2)CC1 ?
HSP90 inh: 1; TWEAK Fn14 block: 84*

Results for O=C(NCC[C@H]1CC[C@@H](NS(=O)(=O)c2cccc(F)c2)[C@H](CO)O1)Nc1cc(F)ccc1F ?
LGR2 inh: 32

Results for CC(C)NC(=O)N(C)C[C@@H]1Oc2ncc(C#CC3CCCC3)cc2C(=O)N([C@H](C)CO)C[C@H]1C ?
LGR2 inh: 5

What do the screens show for `CC(=O)Oc1ccc(C(=O)Nc2ccc(S(=O)(=O)NCC3CCCO3)cc2)cc1` (stereo not drawn)?
TROY signal inh: 51*; LGR2 inh: 10; HSP90 inh: -2; TWEAK Fn14 block: 42

What do the screens show for `CCN1CCN(C(=O)Nc2cccc3ccccc23)CC1`?
TROY signal inh: 56*; HSP90 inh: -2; TWEAK Fn14 block: 7

Results for CCOC(=O)Cc1csc(SCC(=O)c2c(N)n(CC(C)C)c(=O)n(C)c2=O)n1 ?
TROY signal inh: 25; HSP90 inh: 0; TWEAK Fn14 block: 22

Results for Cc1ccc(C(=O)NCc2ccc3c(c2)OCO3)c(Cl)c1 ?
TROY signal inh: -51; LGR2 inh: -53; TWEAK Fn14 block: -11

How did O=Nc1c(O)c2ccccc2c2ccccc12 do in these assays?
TROY signal inh: 42; LGR2 inh: 82*; TWEAK Fn14 block: 98*

What do the screens show for `C[C@@H]1CN([C@@H](C)CO)C(=O)c2cc(NC(=O)Nc3ccc(F)cc3)ccc2O[C@@H](C)CCCCO[C@@H]1CN(C)C(=O)Nc1ccc2c(c1)OCO2`?
LGR2 inh: 5

Results for Cc1noc(C)c1S(=O)(=O)Nc1cccc2c1O[C@H](CN(C)S(=O)(=O)c1ccccc1)[C@H](C)CN([C@@H](C)CO)C2=O ?
LGR2 inh: 18

What do the screens show for `CC(=O)c1c[nH]c(C(=O)Nc2ccc(N3CCCCCC3)cc2)c1`?
TROY signal inh: 22; LGR2 inh: -32; TWEAK Fn14 block: 69*
